Holding throughout (settings): mRNA level, 48 h; actives raise or lower the signal
Read-out in test [1]: JUN Transcription Factor, JUN (gene 3725)
In words: LTEA_HepaRG_JUN: Life Technologies and Expression Analysis (LTEA) Assay for JUN Transcription Factor using HepaRG (AID 2283513). Put shortly:
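Differentiated HepaRG cells were exposed to chemicals for 48 h in serum-free induction medium, 8 concentrations from 100 uM in half-log steps, 0.5% DMSO vehicle, in duplicate. JUN mRNA was quantified by TaqMan qRT-PCR, normalized to ACTB, GAPDH, POLR2A.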

Read-out in test [2]: Lipase C (LIPC), LIPC (gene 3990)
Nature of the test: LTEA_HepaRG_LIPC: Life Technologies and Expression Analysis (LTEA) Assay for Lipase C (LIPC) using HepaRG (AID 2283514). The gist of the method:
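Differentiated human HepaRG cells in serum-free induction medium were exposed in duplicate for 48 h to eight concentrations (top 100 uM, half-log steps, 0.5% DMSO). LIPC mRNA was quantified by TaqMan qRT-PCR, normalized to ACTB, GAPDH and POLR2A, with bidirectional fitting versus DMSO.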

Read-out in test [3]: Lipoprotein lipase (LPL), LPL (gene 4023)
In words: LTEA_HepaRG_LPL: Life Technologies and Expression Analysis (LTEA) Assay for Lipoprotein lipase (LPL) using HepaRG (AID 2283515). The gist of the method:
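Differentiated human HepaRG cells in serum-free induction medium were exposed in duplicate for 48 h to eight half-log concentrations (top 100 uM) in 0.5% DMSO. LPL mRNA was quantified by TaqMan qRT-PCR, normalized to ACTB, GAPDH and POLR2A.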

Read-out in test [4]: MicroRNA 122 (MIR122), gene 406906
In words: LTEA_HepaRG_MIR122: Life Technologies and Expression Analysis (LTEA) Assay for MicroRNA 122 (MIR122) using HepaRG (AID 2283516). Also: the transcript read is the microRNA miR-122. Put shortly: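 Differentiated human HepaRG cells were exposed 48 h in serum-free induction medium to eight half-log concentrations (top 100 uM, 0.5% DMSO). Transcript level was measured by TaqMan qRT-PCR, normalized to ACTB, GAPDH and POLR2A, and fitted bidirectionally versus DMSO.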

Read-out in test [5]: matrix metalloproteinase-10 (MMP10), MMP10 (gene 4319)
Nature of the test: LTEA_HepaRG_MMP10: Life Technologies and Expression Analysis (LTEA) Assay for matrix metalloproteinase-10 (MMP10) using HepaRG (AID 2283517). The gist of the method: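 HepaRG, collagen I, ~100,000 cells/well; serum-free induction medium; 48 h exposure, duplicate, 8-pt half-log to 100 uM, 0.5% DMSO. Readout: TaqMan qRT-PCR, normalized to ACTB/GAPDH/POLR2A; bidirectional fit vs DMSO.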

Read-out in a further test: MYC, MYC (gene 4609)
In words: LTEA_HepaRG_MYC: Life Technologies and Expression Analysis (LTEA) Assay for MYC using HepaRG (AID 2283518). The gist of the method: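 Expression changes were scored by TaqMan qRT-PCR with ACTB, GAPDH and POLR2A normalization. Cultures in serum-free induction medium received duplicate 8-point concentration series, highest 100 uM, for 48 h; DMSO (0.5%) served as baseline.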

Read-out in test [6]: Paternally Expressed 10 (PEG10), PEG10 (gene 23089)
In words: LTEA_HepaRG_PEG10: Life Technologies and Expression Analysis (LTEA) Assay for Paternally Expressed 10 (PEG10) using HepaRG (AID 2283520). Put shortly:
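Differentiated HepaRG cells, plated 48 h then switched to serum-free induction medium, were exposed in duplicate for 48 h to eight half-log concentrations topping at 100 uM in 0.5% DMSO. PEG10 mRNA was quantified by TaqMan qRT-PCR, normalised to ACTB, GAPDH and POLR2A.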

Read-out in test [7]: Nuclear factor NF-kappa-B p105 subunit (Homo sapiens) (UniProt P19838)
In words: LTEA_HepaRG_NFKB1: Life Technologies and Expression Analysis (LTEA) Assay for Nuclear Factor Kappa B Subunit 1 (NFKB1) using HepaRG (AID 2283521).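 Also: TaqMan qRT-PCR transcript normalised to ACTB GAPDH and POLR2A housekeeping genes.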 The gist of the method:
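Human HepaRG cells receive eight half-log concentrations, highest 100 uM, for 48 h. NFKB1 expression is then quantified by qRT-PCR and analysed for up- or down-regulation relative to 0.5% DMSO vehicle.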

Read-out in test [8]: Protein phosphatase 2A (PPP2R4), PTPA (gene 5524)
In words: LTEA_HepaRG_PPP2R4: Life Technologies and Expression Analysis (LTEA) Assay for Protein phosphatase 2A (PPP2R4) using HepaRG (AID 2283522). Put shortly: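 Differentiated HepaRG cells in serum-free induction medium were exposed in duplicate for 48 h to eight concentrations, top 100 uM with half-log dilutions, in 0.5% DMSO. PPP2R4 mRNA was quantified by TaqMan qRT-PCR, normalized to ACTB, GAPDH and POLR2A.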

Read-out in test [9]: Phosphatase and tensin (PTEN), PTEN (gene 5728)
In words: LTEA_HepaRG_PTEN: Life Technologies and Expression Analysis (LTEA) Assay for Phosphatase and tensin (PTEN) using HepaRG (AID 2283523). The gist of the method:
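Differentiated human HepaRG cells, plated 48 h then switched to serum-free induction medium, were exposed in duplicate for 48 h to eight half-log concentrations up to 100 uM in 0.5% DMSO. PTEN mRNA measured by TaqMan qRT-PCR, normalized to ACTB/GAPDH/POLR2A, bidirectional fit versus DMSO.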

Read-out in test [10]: solute carrier (SLC22A1), SLC22A1 (gene 6580)
Nature of the test: LTEA_HepaRG_SLC22A1: Life Technologies and Expression Analysis (LTEA) Assay for solute carrier (SLC22A1) using HepaRG (AID 2283524). Put shortly: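 Human HepaRG cells were plated 48 h, switched to serum-free induction medium, then exposed in duplicate for 48 h to 8-point half-log series from 100 uM in 0.5% DMSO. SLC22A1 mRNA measured by qRT-PCR, normalized to ACTB/GAPDH/POLR2A, fitted bidirectionally versus DMSO.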

Read-out in test [11]: Pyruvate Dehydrogenase Kinase 4 (PDK4), PDK4 (gene 5166)
In words: LTEA_HepaRG_PDK4: Life Technologies and Expression Analysis (LTEA) Assay for Pyruvate Dehydrogenase Kinase 4 (PDK4) using HepaRG (AID 2283525). The gist of the method:
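Differentiated human HepaRG cells, pre-cultured 48 h, were exposed in duplicate for 48 h in serum-free induction medium to eight half-log concentrations up to 100 uM in 0.5% DMSO. PDK4 mRNA was quantified by qRT-PCR, normalized to ACTB, GAPDH and POLR2A, bidirectional fitting versus DMSO.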

Read-out in test [12]: NAD(P)H dehydrogenase [quinone] 1 (NQO1), NQO1 (gene 1728)
Nature of the test: LTEA_HepaRG_NQO1: Life Technologies and Expression Analysis (LTEA) Assay for NAD(P)H dehydrogenase [quinone] 1 (NQO1) using HepaRG (AID 2283526). The gist of the method: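 Differentiated HepaRG cells, plated 48 h and then switched to serum-free induction medium, were exposed in duplicate for 48 h to 8-point half-log concentrations up to 100 uM in 0.5% DMSO. mRNA measured by qRT-PCR, normalized to ACTB, GAPDH, POLR2A; bidirectional fit versus DMSO.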

Read-out in test [13]: Nuclear factor erythroid 2-related factor 2 (Homo sapiens) (UniProt Q16236)
In words: LTEA_HepaRG_NFE2L2: Life Technologies and Expression Analysis (LTEA) Assay for Nuclear factor erythroid 2-related factor 2 (NFE2L2) Transcription Factor using HepaRG (AID 2283527).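 As to outcome: TaqMan qRT-PCR transcript level normalised to ACTB GAPDH and POLR2A housekeeping genes.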 The gist of the method:
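Differentiated human HepaRG cells in serum-free induction medium were exposed for 48 h to eight concentrations (top 100 uM, half-log dilutions, 0.5% DMSO), in duplicate. NFE2L2 mRNA was quantified by TaqMan qRT-PCR, normalized to ACTB, GAPDH and POLR2A, with bidirectional fitting versus DMSO.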

Read-out in test [14]: succinate dehydrogenase complex iron sulfur subunit B (SDHB), SDHB (gene 6390)
In words: LTEA_HepaRG_SDHB: Life Technologies and Expression Analysis (LTEA) Assay for succinate dehydrogenase complex iron sulfur subunit B (SDHB) using HepaRG (AID 2283528). The gist of the method:
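A human HepaRG culture in serum-free induction medium received test chemicals for 48 h over an eight-point range capped at 100 uM. SDHB expression change was quantified by qRT-PCR.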

Read-out in test [15]: Signal transducer and activator of transcription 3 (Homo sapiens) (UniProt P40763)
In words: LTEA_HepaRG_STAT3: Life Technologies and Expression Analysis (LTEA) Assay for Signal transducer and activator of transcription (STAT3) using HepaRG (AID 2283529). Put shortly:
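Differentiated human HepaRG cells in serum-free induction medium were exposed in duplicate for 48 h to eight half-log concentrations up to 100 uM in 0.5% DMSO. STAT3 mRNA was quantified by TaqMan qRT-PCR, normalized to ACTB, GAPDH and POLR2A, and fitted bidirectionally against DMSO.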

Read-out in test [16]: solute carrier (SLCO1B1), SLCO1B1 (gene 10599)
In words: LTEA_HepaRG_SLCO1B1: Life Technologies and Expression Analysis (LTEA) Assay for solute carrier (SLCO1B1) using HepaRG (AID 2283530). Put shortly: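 Human HepaRG cultures treated for 48 h with an eight-concentration half-log series topping at 100 uM; SLCO1B1 measured by qRT-PCR and fitted bidirectionally relative to DMSO.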

Read-out in test [17]: Transforming Growth Factor (TGFA), TGFA (gene 7039)
In words: LTEA_HepaRG_TGFA: Life Technologies and Expression Analysis (LTEA) Assay for Transforming Growth Factor (TGFA) using HepaRG (AID 2283532). Put shortly: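 Differentiated human HepaRG cells, plated 48 h then switched to serum-free induction medium, were exposed in duplicate for 48 h to 8-point half-log series from 100 uM in 0.5% DMSO. TGFA mRNA measured by qRT-PCR, normalized to ACTB/GAPDH/POLR2A, bidirectional fit versus DMSO.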

Read-out in test [18]: sulfotransferase 2A1 (SULT2A1), SULT2A1 (gene 6822)
In words: LTEA_HepaRG_SULT2A1: Life Technologies and Expression Analysis (LTEA) Assay for sulfotransferase 2A1 (SULT2A1) using HepaRG (AID 2283531). The gist of the method: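 Gene-expression endpoint in a human liver cell line: SULT2A1 mRNA change after 48 h chemical treatment, curves fitted in both directions relative to 0.5% DMSO vehicle. Concentrations spanned eight half-log steps from 100 uM.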

Molecules are shown by their SMILES. Calls of active or inactive are those of the source. The calls were made as follows: active = hit-call score of the fitted dose curve at least 0.9, where 1 is the maximum; inactive = score below 0.9.

Nuclear factor erythroid 2-related factor 2 (Homo sapiens), sequence (Q16236 whole entry, looked up): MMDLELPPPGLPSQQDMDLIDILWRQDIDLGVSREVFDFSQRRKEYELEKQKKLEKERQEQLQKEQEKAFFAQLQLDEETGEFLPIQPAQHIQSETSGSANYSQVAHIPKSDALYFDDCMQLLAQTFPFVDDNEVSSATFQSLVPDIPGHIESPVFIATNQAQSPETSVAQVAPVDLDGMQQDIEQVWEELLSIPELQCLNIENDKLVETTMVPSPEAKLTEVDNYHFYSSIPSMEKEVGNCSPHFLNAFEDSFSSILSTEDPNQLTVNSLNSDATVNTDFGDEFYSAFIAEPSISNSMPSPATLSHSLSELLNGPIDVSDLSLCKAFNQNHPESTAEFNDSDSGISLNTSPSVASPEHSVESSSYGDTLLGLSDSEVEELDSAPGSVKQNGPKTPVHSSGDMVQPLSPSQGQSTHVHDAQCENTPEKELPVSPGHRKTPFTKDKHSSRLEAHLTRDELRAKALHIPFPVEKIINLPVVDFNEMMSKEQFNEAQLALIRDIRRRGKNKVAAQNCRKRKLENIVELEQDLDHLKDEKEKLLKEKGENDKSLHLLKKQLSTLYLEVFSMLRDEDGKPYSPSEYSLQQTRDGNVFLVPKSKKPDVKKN
Signal transducer and activator of transcription 3 (Homo sapiens), sequence (P40763 whole entry, looked up): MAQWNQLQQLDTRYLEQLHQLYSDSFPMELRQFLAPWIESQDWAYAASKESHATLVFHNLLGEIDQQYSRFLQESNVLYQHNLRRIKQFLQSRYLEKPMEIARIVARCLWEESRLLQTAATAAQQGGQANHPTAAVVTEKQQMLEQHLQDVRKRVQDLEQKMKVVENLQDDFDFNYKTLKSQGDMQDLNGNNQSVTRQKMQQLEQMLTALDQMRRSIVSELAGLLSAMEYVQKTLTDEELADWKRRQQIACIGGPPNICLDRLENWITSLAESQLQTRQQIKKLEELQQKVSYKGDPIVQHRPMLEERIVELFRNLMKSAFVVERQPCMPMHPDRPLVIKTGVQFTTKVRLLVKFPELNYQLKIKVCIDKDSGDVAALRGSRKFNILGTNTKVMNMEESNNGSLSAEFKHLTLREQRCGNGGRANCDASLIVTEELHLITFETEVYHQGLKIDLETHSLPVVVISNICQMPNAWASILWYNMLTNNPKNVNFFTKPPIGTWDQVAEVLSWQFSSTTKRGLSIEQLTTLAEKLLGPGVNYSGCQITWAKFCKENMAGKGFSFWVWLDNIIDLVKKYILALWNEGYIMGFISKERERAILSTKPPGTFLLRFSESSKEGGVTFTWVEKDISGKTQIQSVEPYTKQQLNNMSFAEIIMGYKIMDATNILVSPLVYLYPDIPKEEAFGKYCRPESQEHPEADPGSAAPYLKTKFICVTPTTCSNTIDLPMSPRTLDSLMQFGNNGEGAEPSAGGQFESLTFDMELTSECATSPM
Nuclear factor NF-kappa-B p105 subunit (Homo sapiens), sequence (P19838 whole entry, looked up): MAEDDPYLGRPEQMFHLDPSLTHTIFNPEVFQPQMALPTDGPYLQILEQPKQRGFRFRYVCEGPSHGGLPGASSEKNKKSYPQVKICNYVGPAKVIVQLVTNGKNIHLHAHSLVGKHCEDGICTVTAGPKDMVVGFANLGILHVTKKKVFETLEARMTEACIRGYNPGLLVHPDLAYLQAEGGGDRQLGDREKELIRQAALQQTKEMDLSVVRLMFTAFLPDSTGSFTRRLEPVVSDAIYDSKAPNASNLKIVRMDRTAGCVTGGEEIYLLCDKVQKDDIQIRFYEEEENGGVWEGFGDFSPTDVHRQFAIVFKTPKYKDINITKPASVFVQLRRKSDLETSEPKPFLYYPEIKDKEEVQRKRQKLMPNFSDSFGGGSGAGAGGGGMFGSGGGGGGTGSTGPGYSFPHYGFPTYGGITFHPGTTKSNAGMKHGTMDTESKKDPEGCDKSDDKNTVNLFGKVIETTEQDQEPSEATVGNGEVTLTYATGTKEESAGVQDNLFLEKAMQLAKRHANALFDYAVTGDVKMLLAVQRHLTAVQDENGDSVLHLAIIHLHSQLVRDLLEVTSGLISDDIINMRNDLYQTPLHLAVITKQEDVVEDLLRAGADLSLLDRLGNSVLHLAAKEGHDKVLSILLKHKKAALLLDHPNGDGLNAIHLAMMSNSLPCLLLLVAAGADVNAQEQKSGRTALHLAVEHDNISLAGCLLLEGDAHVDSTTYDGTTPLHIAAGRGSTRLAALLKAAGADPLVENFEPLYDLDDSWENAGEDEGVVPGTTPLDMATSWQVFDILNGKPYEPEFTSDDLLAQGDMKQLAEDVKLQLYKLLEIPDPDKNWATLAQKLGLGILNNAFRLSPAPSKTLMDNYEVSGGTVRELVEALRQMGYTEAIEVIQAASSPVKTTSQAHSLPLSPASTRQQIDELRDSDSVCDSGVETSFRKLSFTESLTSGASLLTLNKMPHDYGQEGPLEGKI

Consider `CC(C)CCCCCCCOC(=O)CCCCC(=O)OCCCCCCCC(C)C`, for which the outcome in test [1] was “inactive”; in test [2] it was “inactive”; in test [3] it was “inactive”; in [4], “inactive”; in [5] it was “inactive”; with MYC, MYC (gene 4609), “inactive”. The result in test [6], in test [7], in [8], in test [9], in test [10] and in [11] was inactive. Also, the compound was called inactive in [12], in [13], in test [14], in test [15], in test [16] and in [17].
On to `COc1ccc2sc(C(=O)Nc3nnn[nH]3)c(OC(C)C)c2c1`, for which the compound was classed as inactive in [1], in [2], in test [5], in test [8], in test [9] and in test [12]. Besides, the outcome in test [14] and in test [15] was inactive. Moreover, the concentration at half-maximal activity (AC50) is 12.7 µM (active) in [3]; 80.2 µM (active) in test [4]; 38 µM (active) with MYC, MYC (gene 4609); 35.8 µM (active) in test [6]; 97.4 µM (active) in test [10]; 32.5 µM (active) in test [11]. Besides, the concentration at half-maximal activity (AC50) was 27.6 µM (active) in test [13], 81.7 µM (active) in test [16], 78.4 µM (active) in [18] and 34 µM (active) in test [17].
Take `CC(=O)OC[C@H]1O[C@@](COC(C)=O)(O[C@H]2O[C@H](COC(C)=O)[C@@H](OC(C)=O)[C@H](OC(C)=O)[C@H]2OC(C)=O)[C@@H](OC(C)=O)[C@@H]1OC(C)=O`: the outcome in test [1] is “inactive”; in [2] it was “inactive”; in test [3], “inactive”; in test [4] it was “inactive”; in [5], “inactive”; in the test with MYC, MYC (gene 4609), “inactive”. In addition, the call in test [6], in [8], in test [9], in test [10], in [11] and in [12] was inactive. In addition, the compound was classed as inactive in [13], in test [14], in [15], in test [16] and in test [17].
`CCCCCCCCO`: the outcome in test [1] is “inactive”; in test [2], “inactive”; in [3], “inactive”; in test [4], “inactive”; in [5], “inactive”; in the test with MYC, MYC (gene 4609), “inactive”. The compound was classed as inactive in test [6], in test [8], in test [9], in test [10], in [11] and in test [12]. Moreover, the call in test [13], in test [14], in [15], in [16], in [18] and in test [17] was inactive.

One may read the AC50 as the midpoint of the concentration-response curve, whichever way the signal moves.

Values taken from PubChem BioAssay (EPA / NIEHS).
